# Test results reported in PubChem BioAssay.
# Where “and” joins values, the source holds several entries; their conditions need not be identical. Equal entries are not always repeated. Some structures have more than one record in an assay (separate samples or runs), and their calls can disagree. Calls of active or inactive are those of the source. Cut-off read from the data, not from the text of the source, unless noted: active = inhibition above about 80%; inactive = the rest.
# Columns and labels:
# [1] = growth inhibition, single agent or in combination, cell-based, chromothripsis tumors, cisplatin or BGB combos (AID 1671449); settings: LFS_MB_P medulloblastoma cells;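 note: cells exposed for 96 hours; 0% = vehicle DMSO and 100% = killing by high DMSO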
# [2] = growth inhibition, single agent and combos, cell-based, chromothripsis tumors, cisplatin or BGB combos (AID 1671450); settings: HDN33 neuroblastoma cells, stronger effect = higher value;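 note: cells exposed to compound for four days; 0% = vehicle DMSO and 100% = cell killing by high DMSO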
# [3] = growth inhibition, single agents and combos, ICB984, cell-based, cisplatin or BGB combos, synergistic combos for chromothripsis tumors (AID 1671451; call rule not given here;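 note: cells exposed for 96 hours before readout; 0% = vehicle DMSO and 100% = killing by high DMSO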); settings: ICB984 medulloblastoma cells, drug combinations, stronger effect = higher value
# [4] = growth inhibition, single agents and combos, LFS_MB_1R, cell-based, cisplatin or BGB combos, synergistic combos for chromothripsis tumors (AID 1671452); settings: LFS_MB_1R medulloblastoma cells, stronger effect = higher value;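 note: cells exposed for 96 hours before readout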
# [5] = growth inhibition, single agents and combos, HTB85, cell-based, BGB or cisplatin IC20 combos, synergistic combos for chromothripsis tumors (AID 1671453); settings: HTB85 osteosarcoma cells, drug combinations, stronger effect = higher value;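 note: cells exposed for 96 hours before readout; 0% = vehicle DMSO and 100% = high DMSO killing control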
# [6] = growth inhibition, single agents and combos, CRL2098, cell-based, BGB or cisplatin IC20 combos, synergistic combos for chromothripsis tumors (AID 1671454); settings: CRL2098 osteosarcoma cells, drug combinations, stronger effect = higher value;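 note: cells exposed for 96 h before readout; 0% = vehicle DMSO and 100% = killing by high DMSO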
# [7] = growth inhibition, single agents and combos, HD-MB03, cell-based, BGB or cisplatin IC20 combos, synergistic combos for chromothripsis tumors (AID 1671455; in the data active = inhibition above about 83%;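 note: 0% = vehicle DMSO and 100% = high DMSO as cytotoxic control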); settings: HD-MB03 medulloblastoma cells, stronger effect = higher value
# [8] = growth inhibition, single agents and combos, UWB1.289, cell-based, BGB or cisplatin combos, synergistic combos for chromothripsis tumors (AID 1671456); settings: UWB1.289 ovarian carcinoma cells, stronger effect = higher value;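 note: cells exposed to compound for four days; 0% = vehicle DMSO and 100% = killing by high DMSO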
# [9] = growth inhibition, single agents and combos, LFS_MB_2R, cell-based, cisplatin combos, synergistic combos for chromothripsis tumors (AID 1671457); settings: LFS_MB_2R medulloblastoma cells, stronger effect = higher value;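 note: cells exposed to compound for four days before readout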
# [10] = growth inhibition, MDA-MB-436, cell-based, BGB or cisplatin combos, synergistic combos for chromothripsis tumors (AID 1671458; call rule not given here;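 note: cells exposed for 96 hours; 0% = vehicle DMSO and 100% = killing by high DMSO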); settings: MDA-MB-436 breast carcinoma growth inhibition, drug combinations, stronger effect = higher value
# [11] = UWB1.289_BRCA1 ovarian cancer growth, cell-based, BGB or cisplatin combinations (AID 1671459); settings: UWB1.289 BRCA1 ovarian carcinoma, drug combinations, stronger effect = higher value
# [12] = drug combination toxicity in non-malignant astrocytes – cell-based, BGB or cisplatin IC20 combos, cytotoxicity control for chromothriptic childhood tumor combination screen (AID 1671460); settings: Human astrocytes, viability inhibition, drug combinations, at 0.5 µM, stronger effect = higher value;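 note: cells exposed to compounds for 96 hours before viability readout; 0% = vehicle and 100% = killing control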
# [13] = BT084 cell growth, single and combined drugs, ICGC_MB145, cisplatin and BGB IC40 combos (AID 1671461); settings: BT084 medulloblastoma cells, drug combinations, stronger effect = higher value;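 note: cells exposed to drugs for 96 hours; 0% = vehicle DMSO and 100% = high DMSO full killing control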
# [14] = RCMB18 cell growth, single agent and combined, cisplatin and BGB IC40 combos (AID 1671462); settings: RCMB18 medulloblastoma cells, stronger effect = higher value;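 note: cells exposed to compound for four days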
# [15] = CRL1545 cell growth, single agent and combined, cisplatin and BGB IC20 combos (AID 1671464); settings: CRL1545 osteosarcoma cells, stronger effect = higher value;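 note: cells exposed to compound for 96 hours before readout; 0% = vehicle DMSO and 100% = high DMSO killing control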
# [16] = measured here: combination with BGB IC40, at 0.05 µM
# [17] = measured here: with BGB IC20 combination, at 0.5 µM
# [18] = measured here: with cisplatin IC20 combination, at 0.5 µM
# [19] = measured here: combination with cisplatin, at 0.5 µM
# [20] = measured here: combination with cisplatin, at 5 µM
smiles,measurement,setting,value
CCC1(O)C(=O)OCc2c1cc1n(c2=O)Cc2cc3c(CN(C)C)c(O)ccc3nc2-1 (stereo not drawn),inhibition,"[1]; at 0.5 µM, stronger effect = higher value",-7.42% (inactive) and 3.72% (inactive) and -2.55% (inactive)
same,inhibition,"[1]; measured here: combination with BGB IC20, at 0.005 µM",-2.96% and 0.821% and -23.7%
same,inhibition,"[1]; measured here: combination with BGB IC40, at 0.005 µM",-28.9% and -14.4% and -12.5%
same,inhibition,[1]; [16],-8.3% and -3.25% and -7.46%
same,inhibition,"[1]; measured here: combination with cisplatin, at 0.5 µM, stronger effect = higher value",36.9% and 49.4% and -21.3%
same,inhibition,"[1]; measured here: combination with cisplatin, at 5 µM, stronger effect = higher value",93.3% and 91.7% and 75.9%
same,inhibition,"[2]; BGB combo, at 5 µM",96.4% and 97.1% and 98.1%
same,inhibition,[2]; at 0.5 µM,83.1% (active) and 85.8% (active) and 82.9% (active)
same,inhibition,"[2]; cisplatin combo, at 5 µM",97.1% and 98% and 96.8%
same,inhibition,[2]; [17],87% and 85.5% and 88%
same,inhibition,[2]; [18],75.5% and 82.8% and 74.8%
same,inhibition,"[2]; single agent, at 5 µM",95.8% and 96% and 97%
same,inhibition,"[3]; BGB IC20 combo, at 0.005 µM",1.19% and -8.91% and -7.41%
same,inhibition,"[3]; BGB IC40 combo, at 0.005 µM",-10.3% and 15% and 31.5%
same,inhibition,"[3]; BGB IC40 combo, at 0.05 µM",86.5% and 95.6% and 93.6%
same,inhibition,[3]; at 0.5 µM,-27.8% (inactive) and -43.8% (inactive) and -21.6% (inactive)
same,inhibition,"[3]; cisplatin combo, at 0.05 µM",86% and 95.5% and 93.6%
same,inhibition,"[3]; cisplatin combo, at 0.5 µM",-32.3% and -49.7% and -34.5%
same,inhibition,"[3]; cisplatin combo, at 5 µM",-21.2% and -33.4% and -10.9%
same,inhibition,"[3]; measured here: 5 uM single agent, at 5 µM",-12.3% and -23.2% and -4.56%
same,inhibition,[4]; at 0.5 µM,47.7% (inactive) and 43.3% (inactive) and 58.9% (inactive)
same,inhibition,[4]; [16],10.2% and -20.8% and 4.16%
same,inhibition,[4]; [19],82.2% and 88% and 73.7%
same,inhibition,[4]; [20],88.7% and 77.4% and 94.2%
same,inhibition,[5]; at 0.5 µM,96.9% (active) and 98% (active) and 97.5% (active)
same,inhibition,"[5]; measured here: with BGB IC20, at 0.5 µM",96.8% and 97.1%
same,inhibition,"[5]; measured here: with BGB IC20, at 5 µM",97.9% and 97.6% and 98.3%
same,inhibition,"[5]; measured here: with cisplatin IC20, at 0.5 µM",95.9% and 98.1% and 97.3%
same,inhibition,"[5]; measured here: with cisplatin IC20, at 5 µM",99.6% and 99.8%
same,inhibition,"[5]; single agent, at 5 µM",99.8%
same,inhibition,[6]; at 0.5 µM,65.1% (inactive) and 60.8% (inactive) and 61.1% (inactive)
same,inhibition,"[6]; measured here: combination with BGB at IC20, at 0.5 µM",71% and 76.8% and 68.6%
same,inhibition,"[6]; measured here: combination with cisplatin at IC20, at 0.5 µM",64.4% and 48.3%
same,inhibition,[7]; at 0.5 µM,98% (active) and 98.7% (active) and 97.9% (active)
same,inhibition,"[7]; measured here: combo with BGB at IC20, at 0.5 µM",98% and 98.7% and 98.4%
same,inhibition,"[7]; measured here: combo with cisplatin at IC20, at 0.5 µM",97.6% and 98.6% and 97.2%
same,inhibition,[8]; at 0.5 µM,77% (inactive) and 79.8% (inactive) and 77.4% (inactive)
same,inhibition,"[8]; measured here: inhibition with BGB combination, at 0.05 µM",19.5% and 12.5% and 11.3%
same,inhibition,"[8]; measured here: inhibition with cisplatin combination, at 0.05 µM",13.4% and 13.9% and 19.4%
same,inhibition,[9]; at 0.5 µM,-1.34% (inactive) and 9.72% (inactive) and -3.02% (inactive)
same,inhibition,[9]; [19],29.4% and 18.3% and 22.7%
same,inhibition,[9]; [20],72.5% and 69.7% and 68.5%
same,inhibition,[10]; at 0.5 µM,69.2% (inactive) and 68.2% (inactive) and 67.8% (inactive)
same,inhibition,"[10]; measured here: BGB combination, at 0.5 µM",61.3% and 61.9% and 60.6%
same,inhibition,"[10]; measured here: BGB combination, at 5 µM",65.7% and 71.1% and 67.8%
same,inhibition,"[10]; measured here: cisplatin combination, at 0.5 µM",72.6% and 68.5% and 65.5%
same,inhibition,"[10]; measured here: cisplatin combination, at 5 µM",82% and 77.6% and 79.6%
same,inhibition,"[11]; BGB combination, concentration series, at 5 µM",103% and 101% and 96.7%
same,inhibition,[11]; at 0.5 µM,82.6% (active) and 85.9% (active) and 82.4% (active)
same,inhibition,"[11]; cisplatin combination, concentration series, at 5 µM",113% and 107% and 110%
same,inhibition,[12],64.5% (inactive) and 68.3% (inactive) and 55.5% (inactive)
same,inhibition,[12]; measured here: combo with BGB IC20,69.2% and 71.9% and 60.5%
same,inhibition,[12]; measured here: combo with cisplatin IC20,49.5% and 56.1% and 33.1%
same,inhibition,[13]; at 0.5 µM,1.98% (inactive) and 4.12% (inactive) and -13.3% (inactive)
same,inhibition,"[13]; cisplatin combination, at 0.5 µM",37.8% and 38.2% and 36.1%
same,inhibition,"[13]; cisplatin combination, at 5 µM",37.9% and 28.6% and 20.5%
same,inhibition,"[13]; measured here: BGB IC40 combination 0.05 uM, at 0.05 µM",-16.5% and -30.7% and -23.7%
same,inhibition,"[13]; single agent, at 5 µM",-16% and -5.69% and -15.3%
same,inhibition,[14]; at 0.5 µM,11.7% (inactive) and 6.99% (inactive) and 15.6% (inactive)
same,inhibition,"[14]; cisplatin combo, at 5 µM",82.3% and 73.1% and 75.9%
same,inhibition,"[14]; measured here: BGB IC40 combination, at 0.05 µM",-8.83% and -28.2% and -20.8%
same,inhibition,[14]; [19],55.7% and 30% and 38.3%
same,inhibition,"[14]; single agent, at 5 µM",22.6% and 40.2% and 40.4%
same,inhibition,[15]; at 0.5 µM,78.9% (inactive) and 88.5% (active) and 81.8% (active)
same,inhibition,[15]; [17],91% and 95% and 93.8%
same,inhibition,[15]; [18],72.9% and 85.2% and 75.9%
same,inhibition,"[15]; single agent, at 0.05 µM",35.3% and 52% and 56.4%
same,inhibition,"[15]; single agent, at 5 µM",99.6% and 99.9% and 99.7%
